SMILES strings stand for the structures. Values joined by “and” are separate entries in the source; they are usually repeats but may differ in a detail not shown here. Identical values can stand only once. Inconclusive results are not listed. Active and inactive are the calls of the source. The call rests on the fitted dose curve; in most records, active means well fitted curve in the direction sought with a large enough effect; inconclusive means small, poorly fitted or top-dose-only effect, or another doubt; inactive means no such curve, though single readings can be large or run the other way. Where a SMILES comes first, the peptide text is derived from it. Bridges are numbered along the chain shown (N, C = ends). [ ]: non-standard residue; d: D form. The star is where a group is joined. X2 = CC[C@H](C)CCCCC(=O)*; Dab = NCC[C@H](N)C(=O)O

We go through nine compounds from PubChem BioAssay (NCATS).
On the % scale 0 is the no-effect control and ±100 the full control effect; potency means the concentration at half of the fitted maximal effect.

This assay in a line: qHTS Assay for Identifying Gametocytocidal Compounds (AID 743244).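 On max response: actives lower the fluorescent signal which means gametocytes are killed.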 Conditions: P. falciparum 3D7 stage III-V gametocytes, alamarBlue, 72 h; max response: active compounds read low. The method in brief: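 3D7 gametocytes, stages III–V, 20,000/well; cpd 72 h, 37 °C/5% CO2; + alamarBlue 24 h; fluor. Ex 525/Em 598.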
A general note: In qHTS, concentration-response curves come from the screen itself.
`CCC(C)(C)OC(=O)N[C@@H](Cc1c[nH]c2ccccc12)C(=O)N[C@@H](CCSC)C(=O)N[C@@H](CC(=O)O)C(=O)N[C@@H](Cc1ccccc1)C(N)=O`: the max response was -0.189% (inactive).

As for `CC1(S(=O)(=O)O)CC(=O)c2ccccc2C1=O` (centres undefined), the Potency was 6.31 µM (active).

For the compound `CC[C@H](C)CCCCC(=O)N[C@@H](CCN)C(=O)N[C@H](C(=O)N[C@@H](CCN)C(=O)N[C@H]1CCNC(=O)[C@H]([C@@H](C)O)NC(=O)[C@H](CCN)NC(=O)[C@H](CCN)NC(=O)[C@H](CC(C)C)NC(=O)[C@@H](CC(C)C)NC(=O)[C@H](CCN)NC1=O)[C@@H](C)O` (X2-[Dab]T[Dab][Dab][Dab][dL]L[Dab][Dab]T; lactam 4-C), the max response is 13.6% (inactive).

Consider `O.O=C([O-])CC([S-])C(=O)[O-].[Au+].[Na+].[Na+]` (centres undefined), for which the max response was -19.1% (inactive).

For the compound `CCCCc1cc2c(=O)c(C(=O)OC)c[nH]c2cc1OCc1ccccc1`, the max response is 5.7% (inactive).

Regarding `CC(C)(S)C(=O)N[C@@H](CS)C(=O)O`, the max response is -15.4% (inactive) and 8.89% (inactive).

In the case of `CCOC(=O)COc1ccc2c(=O)cc(-c3ccccc3)oc2c1`, the max response is 51.1% (inactive) and 12.3% (inactive).

`O=[N+]([O-])c1ccc(Oc2ccc(N=C=S)cc2)cc1`: the max response was 16.5% (inactive).

Regarding `CCC(=O)O`, the max response is -11.8% (inactive).
